Results reported in PubChem BioAssay (Tox21).
Results filed as inconclusive are left out. Activity calls are given as the source filed them. Unless noted, the call rests on the fitted dose curve.

Columns and labels:
[1] = molecular target: Thyrotropin receptor (Homo sapiens) (UniProt P16473); experiment: qHTS assay to identify small molecule agonists of the thyroid stimulating hormone receptor (TSHR) signaling pathway (AID 1224843); further: nearly all actives have a fitted effect of over 45% in size; further: potency means the concentration at half of the fitted maximal effect
Chain of Thyrotropin receptor (Homo sapiens) (P16473 whole entry, looked up): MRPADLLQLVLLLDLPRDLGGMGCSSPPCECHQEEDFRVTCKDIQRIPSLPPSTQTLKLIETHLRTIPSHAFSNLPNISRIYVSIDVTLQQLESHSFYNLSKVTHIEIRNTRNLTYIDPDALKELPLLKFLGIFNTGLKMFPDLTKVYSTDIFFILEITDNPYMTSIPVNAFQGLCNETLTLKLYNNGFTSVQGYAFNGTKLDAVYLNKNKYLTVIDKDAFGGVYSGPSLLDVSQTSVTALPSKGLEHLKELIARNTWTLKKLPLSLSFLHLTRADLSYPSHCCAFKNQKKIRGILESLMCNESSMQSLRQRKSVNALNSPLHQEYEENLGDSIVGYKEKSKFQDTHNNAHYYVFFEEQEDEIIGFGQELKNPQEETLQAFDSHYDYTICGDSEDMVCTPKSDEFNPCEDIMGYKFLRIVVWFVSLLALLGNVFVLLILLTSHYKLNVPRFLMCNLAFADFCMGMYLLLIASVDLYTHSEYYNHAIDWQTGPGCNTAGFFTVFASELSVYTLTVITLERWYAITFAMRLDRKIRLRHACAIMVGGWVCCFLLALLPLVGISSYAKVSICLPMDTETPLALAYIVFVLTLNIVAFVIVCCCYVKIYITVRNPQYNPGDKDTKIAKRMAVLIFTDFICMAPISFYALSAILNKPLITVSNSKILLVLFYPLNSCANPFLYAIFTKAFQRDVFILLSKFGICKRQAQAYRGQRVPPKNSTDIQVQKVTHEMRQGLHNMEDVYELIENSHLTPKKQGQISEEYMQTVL
Summary of the method: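 Using 15 concentrations per compound in triplicate, cAMP production was monitored in TSHR-HEK293 cells after 30 min compound incubation at RT; HTRF reagents followed, with fluorescence intensity recorded after 1 h.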

[2] = qHTS assay to identify small molecule agonists of the hypoxia (HIF-1) signaling pathway - cell viability counter screen (AID 1224844); further: nearly all actives have a fitted effect of over 50% in size; further: potency means the concentration at half of the fitted maximal effect
Summary of the method: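 In this counter screen, HRE-bla ME-180 cell viability after 17 hrs of compound exposure at 37C was read by CellTiter-Glo luminescence, multiplexed with the beta-lactamase reporter measurement.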

[3] = qHTS assay to identify small molecule agonists of H2AX (AID 1224845; active means well fitted activation curve with a large enough effect in the signal ratio in the repeat runs, not every such curve was filed as active; the % refers to the signal ratio)
Summary of the method: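 Wild-type CHO-K1 cells plated overnight, then exposed 3 hr at 37C to compounds at 15 concentrations (0.76% DMSO). Lysed, then HTRF anti-pH2AX(S139)-cryptate/anti-H2AX-d2 detection after 24 hr at room temperature; emissions 665 and 620 nm.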

[4] = qHTS assay to identify small molecule agonists of H2AX - cell viability counter screen (AID 1224847); further: nearly all actives have a fitted effect of over 30% in size; further: potency means the concentration at half of the fitted maximal effect; on activity change, negative = cytotoxicity: top concentration of the series differs between compounds
Summary of the method: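 Counter-screen for viability: CellTiter-Glo ATP luminescence read after 3 h compound treatment (15-point titration, 0.76% DMSO final) of CHO-K1 cells at 37C, with 30 min room-temperature reagent incubation.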

[5] = qHTS RealTime-Glo MT Cell Viability Assay in HepG2 cells - 24 hour (AID 1224867; active means well fitted curve in the direction sought with a large enough effect in the repeat runs; an effect the other way counts as inactive or inconclusive; further: nearly all actives have a fitted effect of over 50% in size; further: potency means the concentration at half of the fitted maximal effect)
Summary of the method: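 Tox21 10K library screened in qHTS format on HepG2 cells carrying RealTime-Glo reagents. Compounds were added after a 5 h preincubation, and the luminescent signal from continuous culture was measured repeatedly during 40 h treatment.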

[6] = qHTS RealTime-Glo MT Cell Viability Assay in HEK293 cells - 32 hour (AID 1224868; active means well fitted curve in the direction sought with a large enough effect in the repeat runs; an effect the other way counts as inactive or inconclusive; further: nearly all actives have a fitted effect of over 50% in size; further: potency means the concentration at half of the fitted maximal effect)
Summary of the method: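 Luminescence generated by NanoLuc from substrate produced by living HEK293 cells served as the viability signal. Each value reflects the reading at its stated time point during continuous 40 h compound exposure at 37 C.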

[7] = A CellTox Green Cytotoxicity Assay to monitor cytotoxicity in HEK293 cells - 0 hour (AID 1224869; active means well fitted curve in the direction sought with a large enough effect in the repeat runs; an effect the other way counts as inactive or inconclusive; further: nearly all actives have a fitted effect of over 50% in size; further: potency means the concentration at half of the fitted maximal effect)
Summary of the method: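 Real-time, in one plate: 600 HEK293 cells/well with dead-cell DNA dye, pinned compound after 5 h, 37 C incubation over 40 h; viable cells give no appreciable fluorescence.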

[8] = qHTS assay to identify small molecule agonists of the hypoxia (HIF-1) signaling pathway (AID 1224846; active means well fitted activation curve with a large enough effect in the signal ratio in the repeat runs, not every such curve was filed as active; the % refers to the signal ratio)
Summary of the method: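 ME-180 HRE-bla reporter cells; compounds in DMSO, 17 h at 37C; read-out beta-lactamase via CCF4-AM FRET.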

[9] = qHTS assay to identify small molecule antagonists of the estrogen related receptor (ERR) signaling pathway from Tox21 library (AID 1224848; active means well fitted curve in the direction sought with a large enough effect in the repeat runs; an effect the other way counts as inactive or inconclusive; further: nearly all actives have a fitted effect of over 50% in size)
Summary of the method: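 Tox21 10K compounds in DMSO tested for ERR pathway antagonism in NTP's ERR cell line; 18 h, 37 C exposure; ONE-Glo luminescence.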

[10] = qHTS assay to identify small molecule agonists of the estrogen related receptor (ERR) signaling pathway from Tox21 library (AID 1224849); details: ERR reporter cell line, ONE-Glo luciferase, 18 h; at 92.4 µM (top of the series) unless noted; further: nearly all actives have a fitted effect of over 15% in size
Summary of the method: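 Luciferase activity in ERR pathway reporter cells served as the agonist readout; exposure lasted 18 h at 37 C, with ONE-Glo detection after 30 min at room temperature.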
On the % scale 0 is the no-effect control and ±100 the full control effect.

C=CCc1ccccc1OCC(O)CNC(C)C (stereo not given)
inactive: Potency [1] | Potency [2] | Potency [3] | Potency [4] | Potency [5] | Potency [6] | Potency [7]

Cc1cscn1
inactive: Potency [1] | Potency [2] | Potency [3] | outcome [8] | Potency [4] | Potency [5] | Potency [6] | Potency [7]

CS(=O)(=O)c1ccc(-c2cn3ccccc3n2)cc1
inactive: Potency [1] | outcome [8] | Potency [9] | Potency [7]
active: Potency [2] 23.9 µM | Potency [4] 31 µM

CC(C)C(O)(c1ccc(OC(F)(F)F)cc1)c1cncnc1 (stereo not given)
active: Potency [1] 48.4 µM
inactive: Potency [2] | Potency [3] | outcome [8] | Potency [4] | Potency [5] | Potency [7]

COc1ccccc1Oc1c(NS(=O)(=O)c2ccc(C(C)(C)C)cc2)nc(-c2ncccn2)nc1OCCO
inactive: Potency [1] | Potency [2] | Potency [3] | outcome [8] | activity change, positive = activation [10] -21.1% [at 42.5 µM] | Potency [5] | Potency [6] | Potency [7]

C[C@]1(Cn2ccnn2)[C@H](C(=O)O)N2C(=O)C[C@H]2S1(=O)=O
inactive: Potency [1] | Potency [2] | Potency [3] | outcome [8] | Potency [4] | Potency [5] | Potency [6] | Potency [7]

N#[N+]c1ccc2c(S(=O)(=O)[O-])cccc2c1O
inactive: Potency [1] | Potency [2] | outcome [8] | Potency [4] | Potency [9] | activity change, positive = activation [10] -0.985% | Potency [5] | Potency [6] | Potency [7]

CCCCCCCCC(CCCCCC)C(=O)O (stereo not given)
inactive: Potency [1] | Potency [3] | activity change, positive = activation [10] -27.5% | Potency [5] | Potency [6] | Potency [7]
active: Potency [2] 43.6 µM

O=C(O)CCc1nc(-c2ccccc2)c(-c2ccccc2)o1
inactive: Potency [1] | Potency [2] | Potency [3] | Potency [4] | Potency [9] | activity change, positive = activation [10] -3.38% [at 42.5 µM] | Potency [5] | Potency [6] | Potency [7]

CC(C)(C)CC(=O)OCC(=O)[C@@]1(O)CC[C@H]2[C@@H]3CCC4=CC(=O)C=C[C@]4(C)[C@H]3[C@@H](O)C[C@@]21C
inactive: Potency [1] | Potency [3] | outcome [8] | activity change, positive = activation [10] -49.3% [at 42.5 µM] | Potency [5] | Potency [7]
active: Potency [4] 55.2 µM | Potency [6] 19 µM

CN1CC(=O)N2[C@H](c3ccc4c(c3)OCO4)c3[nH]c4ccccc4c3C[C@@H]2C1=O
inactive: Potency [1] | Potency [2] | outcome [8] | Potency [4] | Potency [5] | Potency [6] | Potency [7]

COc1cc(C(=O)NC2CCN(C)CC2)ccc1Nc1ncc2c(n1)N(C1CCCC1)CC(F)(F)C(=O)N2C
active: Potency [2] 20 µM | Potency [5] 40 µM | Potency [6] 0.0142 µM
inactive: Potency [1] | outcome [8] | activity change, positive = activation [10] -53.6%

OC(CCN1CCCC1)(c1ccccc1)C1CCCCC1 (stereo not given)
inactive: Potency [1] | Potency [2] | Potency [4] | Potency [5] | Potency [6] | Potency [7]

CN1C(=O)c2ccccc2C1=O
inactive: Potency [1] | Potency [2] | Potency [4] | Potency [9] | activity change, positive = activation [10] 1.36% | Potency [5] | Potency [7]

CC(C)(c1ccccc1)c1ccccc1
inactive: Potency [1] | Potency [3] | outcome [8] | Potency [4] | Potency [5] | Potency [6] | Potency [7]

O=c1c(O)c(-c2ccc(O)cc2)oc2cc(O)cc(O)c12
inactive: Potency [1] | Potency [2] | activity change, positive = activation [10] 4.05% [at 42.5 µM] | Potency [5] | Potency [6] | Potency [7]

COc1ccc(OC(=O)N(CC(=O)O)Cc2ccc(OCCc3nc(-c4ccccc4)oc3C)cc2)cc1
inactive: Potency [1] | Potency [3] | outcome [8] | activity change, positive = activation [10] -6.74% [at 42.5 µM] | Potency [5] | Potency [6] | Potency [7]
active: Potency [4] 27.7 µM

C/C=C\C/C=C/CCCCCCCCOC(C)=O
inactive: Potency [1] | Potency [3] | outcome [8] | Potency [4] | activity change, positive = activation [10] -15% | Potency [5] | Potency [6] | Potency [7]

c1ccc2sc(SN(C3CCCCC3)C3CCCCC3)nc2c1
inactive: Potency [1] | Potency [3] | outcome [8] | Potency [4] | Potency [5] | Potency [6] | Potency [7]

CC(CO)CO
inactive: Potency [1] | Potency [2] | outcome [8] | Potency [4] | activity change, positive = activation [10] 0.194% | Potency [5] | Potency [6] | Potency [7]

CCC1CO1 (stereo not given)
inactive: Potency [1] | Potency [2] | outcome [8] | Potency [4] | Potency [5] | Potency [6] | Potency [7]

Oc1c(I)cc(I)c2cccnc12
inactive: Potency [1] | Potency [2] | Potency [4] | activity change, positive = activation [10] -8.8% [at 42.5 µM] | Potency [5] | Potency [7]

C=CC(=O)OCC1CC2CC1C1CCC(COC(=O)C=C)C21 (stereo not given)
inactive: Potency [1] | Potency [2] | Potency [7]

CCC=CC#N
inactive: Potency [1] | Potency [2] | outcome [8] | Potency [4] | Potency [5] | Potency [6] | Potency [7]

Cc1cc(=O)c2c(O)c3c(O)cc(=O)c4c3c3c(cc(O)c1c23)C(C)(C)C=4O
active: Potency [6] 1.17 µM | Potency [7] 3.69 µM
inactive: activation [1] 13.3% [at 19 µM] | activity change, negative = cytotoxicity [2] 15.9% [at 15.8 µM] | activation [8] -2.37% [at 15.8 µM] | activity change, negative = cytotoxicity [5] -25.2% [at 15.8 µM]

CC(C)=CCC1C(=O)N(c2ccccc2)N(c2ccccc2)C1=O
inactive: Potency [1] | Potency [3] | Potency [4] | Potency [5] | Potency [6] | Potency [7]

O=C(CCCN1CC=C(n2c(=O)[nH]c3ccccc32)CC1)c1ccc(F)cc1
inactive: Potency [1] | Potency [2] | Potency [5] | Potency [7]

O=[N+]([O-])c1ccc(Nc2ccc(Nc3ccccc3)c(S(=O)(=O)O)c2)c([N+](=O)[O-])c1
inactive: Potency [1] | Potency [2] | outcome [8] | Potency [4] | Potency [5] | Potency [6] | Potency [7]

O=C(O)C[C@H](NC(=O)OCc1ccccc1)C(=O)O
inactive: Potency [1] | Potency [2] | outcome [8] | Potency [4] | Potency [5] | Potency [6] | Potency [7]
